# Assay results: PubChem BioAssay (NCATS)
# Inconclusive results are not listed. Where a call stands in place of a potency, no number is given. Activity calls are given as the source filed them. Unless noted, calls follow the shape of the dose curve; as a rule, active = well fitted curve in the direction sought with a large enough effect; inconclusive = small, poorly fitted or top-dose-only effect, or another doubt; inactive = no such curve, though single readings can be large; an effect the other way counts as inactive or inconclusive.
# Key:
# [1] = biological target: Pyruvate kinase PKM (Homo sapiens) (UniProt P14618); assay: qHTS Assay for Activators of Human Muscle Pyruvate Kinase (AID 954; active = well fitted curve in the direction sought with a large enough effect, not every such curve was filed as active)
# Sequence of Pyruvate kinase PKM (Homo sapiens) (P14618 whole entry, looked up): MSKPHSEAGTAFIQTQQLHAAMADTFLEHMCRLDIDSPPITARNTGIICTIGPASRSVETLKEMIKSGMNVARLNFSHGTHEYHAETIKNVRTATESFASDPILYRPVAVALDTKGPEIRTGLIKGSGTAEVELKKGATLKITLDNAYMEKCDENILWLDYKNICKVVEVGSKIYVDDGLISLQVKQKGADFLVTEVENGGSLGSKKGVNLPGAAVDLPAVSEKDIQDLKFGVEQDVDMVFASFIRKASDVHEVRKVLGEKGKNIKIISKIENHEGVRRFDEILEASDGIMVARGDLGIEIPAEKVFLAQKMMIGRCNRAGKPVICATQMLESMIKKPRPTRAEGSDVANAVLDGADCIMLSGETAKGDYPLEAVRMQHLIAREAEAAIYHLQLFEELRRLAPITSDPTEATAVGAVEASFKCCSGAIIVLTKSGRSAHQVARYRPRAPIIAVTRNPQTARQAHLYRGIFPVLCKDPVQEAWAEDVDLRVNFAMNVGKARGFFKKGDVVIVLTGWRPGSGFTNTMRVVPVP
# In short: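 Human PKM2 activity is measured as ATP generation, detected by luciferase-coupled luminescence. The enzyme (0.1 nM) acts on 0.5 mM PEP and 0.1 mM ADP for 1 h at ambient temperature; data are normalized to uninhibited and full-inhibition wells.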
# [2] = Cell Viability - LYMP1-002 - Assay at 16 hr (AID 948)
# In short: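 LYMP1-002 human lymphoblastoid cells, 2500/well; 5 hr 37 C; cpd 16 hr 37 C; CellTiter-Glo 30 min RT; luminescence (ATP). Concentration-response, Hill-fit AC50. Pos ctrl tetraoctylammonium bromide.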
# [3] = MultiTox-Fluor Cytotoxicity Assay - LYMP1-002 - Dead Cells (AID 960); also: nearly all actives have a fitted effect of over 60% in size; also: potency is read from the fitted curve at half-maximal effect
# In short: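 LYMP1-002 cells 2500/well; 5 hr 37 C pre-incubation; compound 16 hr 37 C; MultiTox-Fluor reagent 60 min RT; dead-cell fluor Ex/Em 485/520. Norm. to DMSO (0%) vs 15 uM tetraoctylammonium bromide (100%); Hill AC50.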
# [4] = MultiTox-Fluor Cytotoxicity Assay - LYMP1-003 - Dead Cells (AID 961); also: nearly all actives have a fitted effect of over 70% in size; also: potency is read from the fitted curve at half-maximal effect
# In short: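 Dead-cell protease release, detected as bis-AAF-R110 fluorescence at 485/520 nm, was measured in LYMP1-003 cells after 16 h compound treatment at 37 C. AC50 values came from Hill-modeled qHTS curves normalized to DMSO (0%) and 15 uM tetraoctylammonium bromide (100%).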
# [5] = MultiTox-Fluor Cytotoxicity Assay - LYMP1-003 - Live Cells (AID 962);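 also: cells exposed to compound for 16 hours at 37 °C; cytotoxic hits lower the live-cell protease signal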
# In short: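 qHTS, 1536-well; 2500 cells/well LYMP1-003; 5 hr 37 C settle; cpd 16 hr 37 C; MultiTox-Fluor reagent 60 min RT; live-cell protease fluor. 405/510; Hill-fit AC50; tetraoctylammonium bromide pos. ctrl.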
# [6] = MultiTox-Fluor Cytotoxicity Assay - LYMP1-001 - Live Cells (AID 947)
# [7] = MultiTox-Fluor Cytotoxicity Assay - LYMP1-002 - Live Cells (AID 955);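 also: cells exposed to compound for 16 hours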
# In short: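 Read-out is live-cell protease activity (cell-permeant GF-AFC substrate, fluorescence Ex/Em=405/510), where a decrease indicates acute toxicity. Human lymphoblastoid cells were treated 16 hours at 37 C in a concentration series, and AC50 values came from standard Hill modelling.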
# [8] = Cell Viability - LYMP1-003 - Assay at 24 hr (AID 963)
# In short: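 Cells seeded at 2500/well, 5 hr at 37 C; compounds added; 24 hr at 37 C; CellTiter-Glo added, 30 min room temperature; luminescence read. Decrease in ATP taken as cytotoxicity, AC50 from Hill modelling.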
# [9] = biological target: Pyruvate kinase (Leishmania mexicana) (UniProt Q27686); assay: qHTS Validation Assay for Activators of Leishmania Mexicana Pyruvate Kinase (AID 959)
# Sequence of Pyruvate kinase (Leishmania mexicana) (Q27686 2-499 E452W): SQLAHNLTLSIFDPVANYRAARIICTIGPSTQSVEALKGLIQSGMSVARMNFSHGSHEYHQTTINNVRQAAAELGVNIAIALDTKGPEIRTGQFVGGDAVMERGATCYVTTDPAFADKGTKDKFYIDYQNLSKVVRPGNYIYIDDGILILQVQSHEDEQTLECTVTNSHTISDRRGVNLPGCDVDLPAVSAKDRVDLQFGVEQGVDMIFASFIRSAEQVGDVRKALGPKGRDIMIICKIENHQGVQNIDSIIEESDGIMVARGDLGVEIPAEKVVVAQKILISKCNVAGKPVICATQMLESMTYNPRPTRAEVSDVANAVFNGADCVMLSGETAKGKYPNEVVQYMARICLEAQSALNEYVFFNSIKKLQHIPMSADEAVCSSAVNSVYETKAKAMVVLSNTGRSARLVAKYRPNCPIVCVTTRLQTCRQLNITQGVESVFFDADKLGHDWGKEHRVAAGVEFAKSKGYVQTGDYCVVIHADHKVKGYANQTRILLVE
# In short: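 LmPYK E451W 0.2 nM; 0.5 mM PEP, 0.1 mM ADP, 7 mM MgCl2, 50 mM KCl, imidazole pH 7.2, 0.01% Tween 20, 0.05% BSA; 1 h RT; PKLight luminescence; DMSO-normalized.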
# [10] = biological target: Pyruvate kinase PKM (Homo sapiens) (UniProt P14618); assay: qHTS Assay for Inhibitors of Human Muscle Pyruvate Kinase (AID 958); settings: purified human PKM enzyme activity
# In short: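 PKM2, human, >95% pure, 0.1 nM; PEP 0.5 mM (Km), ADP 0.1 mM; 50 mM imidazole pH 7.2, 50 mM KCl, 0.01% Tween 20, 0.05% BSA; 1 h RT; luciferase luminescence readout.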
compound,measurement,setting,value
C[C@]12CCC(=O)C=C1CC[C@@H]1[C@@H]2CC[C@@]2(C)[C@H]1CC[C@]2(O)C(=O)CO,outcome,[1],inactive
COC(=O)[C@H]1[C@H]2C[C@@H]3c4[nH]c5cc(OC)ccc5c4CCN3C[C@H]2C[C@@H](OC(=O)c2cc(OC)c(OC)c(OC)c2)[C@@H]1OC,outcome,[2],inactive
same,Potency,[3],31.6 µM (active)
same,Potency,[4],50.1 µM (active)
same,outcome,[5],inactive
CCCCNc1c(C(=O)OCC)c(C)nc2c1cnn2CC,outcome,[1],inactive
CC(=O)Nc1nnc(S(N)(=O)=O)s1,outcome,[1],inactive
COc1ccc(CN(CCN(C)C)c2ccccn2)cc1,outcome,[6],inactive
same,outcome,[2],inactive
same,outcome,[7],inactive
same,Potency,[3],inactive
same,Potency,[4],inactive
same,outcome,[5],inactive
same,outcome,[8],inactive
NC(N)=NC(=O)Cc1c(Cl)cccc1Cl,outcome,[1],inactive
CCCCNC(=O)NS(=O)(=O)c1ccc(C)cc1,outcome,[6],inactive
same,outcome,[2],inactive
same,outcome,[7],inactive
same,Potency,[3],inactive
same,Potency,[4],inactive
same,outcome,[5],inactive
same,outcome,[8],inactive
CN(C)CC/C=C1\c2ccccc2COc2ccccc21,outcome,[1],inactive
CN=C(NC#N)NCCSCc1nc[nH]c1C,outcome,[6],inactive
same,outcome,[2],inactive
same,outcome,[7],inactive
same,Potency,[3],inactive
same,Potency,[4],inactive
same,outcome,[5],inactive
same,outcome,[8],inactive
COCC(=O)O[C@]1(CCN(C)CCCc2nc3ccccc3[nH]2)CCc2cc(F)ccc2[C@@H]1C(C)C,outcome,[1],inactive
NC(=Nc1ccccc1)Nc1ccccc1,outcome,[6],inactive
same,outcome,[2],inactive
same,outcome,[7],inactive
same,Potency,[3],inactive
same,Potency,[4],inactive
same,outcome,[5],inactive
same,outcome,[8],inactive
COc1cc(Cc2cnc(N)nc2N)cc(OC)c1OC,outcome,[6],inactive
same,outcome,[2],inactive
same,outcome,[1],inactive
same,outcome,[7],inactive
same,Potency,[3],inactive
same,Potency,[4],inactive
same,outcome,[5],inactive
same,outcome,[8],inactive
Brc1c(NC2=NCCN2)ccc2nccnc12,outcome,[1],inactive
COc1cc2c(cc1OC)-c1cc(=Nc3c(C)cc(C)cc3C)n(C)c(=O)n1CC2,outcome,[1],inactive
O=c1[nH]c(=O)n([C@H]2C[C@H](O)[C@@H](CO)O2)cc1Br,outcome,[6],inactive
same,outcome,[2],inactive
same,outcome,[1],inactive
same,outcome,[7],inactive
same,Potency,[3],inactive
same,Potency,[4],inactive
same,outcome,[5],inactive
same,outcome,[8],inactive
c1cc(CN2CCCCC2)cc(OCCCNc2nc3ccccc3s2)c1,outcome,[1],inactive
CCCCOCCOCCOCc1cc2c(cc1CCC)OCO2,outcome,[6],inactive
same,outcome,[2],inactive
same,outcome,[7],inactive
same,Potency,[3],inactive
same,Potency,[4],inactive
same,outcome,[5],inactive
same,outcome,[8],inactive
CN(C)CCCN1c2ccccc2Sc2ccccc21,outcome,[1],inactive
N[C@@H](COP(=O)(O)O)C(=O)O,outcome,[1],inactive
CSc1ccc(C(=O)c2[nH]c(=O)[nH]c2C)cc1,outcome,[1],inactive
Nc1nc(N)c2nc(-c3ccccc3)c(N)nc2n1,outcome,[6],inactive
same,outcome,[2],inactive
same,outcome,[1],inactive
same,outcome,[7],inactive
same,outcome,[9],inactive
same,Potency,[4],inactive
same,outcome,[5],inactive
NC(=O)N1c2ccccc2C=Cc2ccccc21,outcome,[6],inactive
same,outcome,[2],inactive
same,outcome,[1],inactive
same,outcome,[7],inactive
same,Potency,[3],inactive
same,Potency,[4],inactive
same,outcome,[5],inactive
same,outcome,[8],inactive
Cc1ccc(S(=O)(=O)NC(=O)NN2CCCCCC2)cc1,outcome,[1],inactive
CCc1c(C)[nH]c2c1C(=O)C(CN1CCOCC1)CC2 (configuration not stated),outcome,[1],inactive
O=C(O)CCCCCCCC(=O)O,outcome,[1],inactive
C[n+]1cc2c3c(ccc2c2ccc4cc5c(cc4c21)OCO5)OCO3,Potency,[10],10 µM (active)
same,outcome,[9],inactive
